For 103 molecules, B-score results are on record in PubChem BioAssay AID588676 (Johns Hopkins Ion Channel Center, 2011).

The whole screen tested about 310,000 compounds, of which about 3,900 (1.3%) were called active.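 Rule for the calls: active = calcium-response B-score plate-corrected more than 3 library SD below zero, starting fluorescence within 5 deviations, no agonist response on first addition; inactive = the rest.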 The full list was thinned out, with actives kept by preference.

Mas-related G-protein coupled receptor member X1 (Homo sapiens), sequence (Q96LB2 whole entry, looked up): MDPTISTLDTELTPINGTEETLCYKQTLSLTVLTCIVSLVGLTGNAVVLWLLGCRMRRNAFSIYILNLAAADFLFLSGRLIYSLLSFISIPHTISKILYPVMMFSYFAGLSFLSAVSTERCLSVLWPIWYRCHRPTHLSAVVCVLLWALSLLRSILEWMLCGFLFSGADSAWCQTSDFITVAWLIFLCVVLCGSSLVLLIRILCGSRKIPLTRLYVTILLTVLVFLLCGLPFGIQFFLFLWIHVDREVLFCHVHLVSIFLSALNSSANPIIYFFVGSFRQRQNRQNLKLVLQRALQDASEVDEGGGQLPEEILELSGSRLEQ

The assay addresses Mas-related G-protein coupled receptor member X1 (Homo sapiens) (UniProt Q96LB2). Briefly: antagonists of human MrgX1 receptor, primary screen, HEK293 cells, Fluo-4 calcium flux (AID 588676).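 For B-score: peak minus trough fluorescence over baseline after final BAM8-22 challenge near maximal dose.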 The conditions noted are these: Fluo-4, BAM8-22 antagonism, at 10 µM; active compounds read low.
For the molecule `COc1cc(-c2c(-c3ccc4c(c3)OCO4)noc2C)ccc1F`, the B-score entry is “inactive”.
As to `COc1ccc(C(=O)Nc2c(N)nc(SCC(=O)N3CCC(C)CC3)[nH]c2=O)cc1OC`, the B-score was -5.91 (active).
Regarding `O=C(c1ccc(Cl)cc1)N1N=C(c2ccccn2)CC1(O)C(F)(F)F` (stereo not drawn), the B-score entry was “inactive”.
Turning to `Cn1sc(=O)c2cc(S(=O)(=O)NC3CC3)ccc21`, the B-score entry was “inactive”.
On to `COc1ccc(C(=O)NC2CCCc3c2cnn3-c2cccc(C)c2C)c(OC)n1` (stereo not drawn), for which the B-score is -8.89 (active).
On to `Cc1ccc(NC(=O)Nc2cccnc2)cc1`, for which the B-score result was “inactive”.
For `O=C(O)c1ccc2c(c1)C(=O)N(NC(=O)c1ccc(O)cc1)C2=O` the value was “inactive”; for `Cc1ccccc1NC(=O)C(C)c1ccc(-c2ccccc2)c(F)c1` (stereo not drawn), “inactive”; for `CCOC(=O)Cc1csc(SCc2cc(=O)oc3cc(O)ccc23)n1`, -5.51 (active).
On to `CCCCCC(=O)N1CCN(S(=O)(=O)c2ccc3c(c2)OCCCO3)CC1`, for which the B-score is -12 (active).
For `Cn1c(NC(=O)c2ccco2)c(-c2ccccc2Cl)c(=O)c2ccccc21`, the B-score entry was “inactive”.
For the molecule `O=C(NCc1ccncc1)NC12CC3CC(CC(C3)C1)C2`, the B-score entry was “inactive”.
Consider `O=C(CN1CCCCCC1)Nc1c(Cl)cc(Cl)cc1Cl`, for which the B-score result was “inactive”.
As for `CCn1cc(C(=O)NCCCN2CCCCCC2)c(=O)c2cc(S(=O)(=O)N3CCc4ccccc4C3)ccc21`, the B-score result was “inactive”.
For `C(=N\n1cnnc1)/c1cccnc1` the value was -4.63 (active); for `Cc1ccc(NC(=O)CN2CCC3(O)CCCCC3C2c2ccc3c(c2)OCO3)c(C)c1` (stereo not drawn), “inactive”.
For `CN(CCc1ccccn1)C(=O)CCC1CCCN(Cc2ccccc2OC(F)F)C1` (stereo not drawn) the value was “inactive”; for `Fc1ccc(-c2ccc(CNCc3ccccn3)o2)cc1Cl`, “inactive”.
Turning to `COc1ccccc1NC(=O)CCC(=O)OC(C)C(=O)c1ccccc1` (stereo not drawn), the B-score result was “inactive”.
For `O=C(CSc1nnnn1-c1ccc(O)cc1)N1N=C(c2ccc3ccccc3c2)CC1c1ccccc1` (stereo not drawn), the B-score result is “inactive”.
For `O=S(=O)(c1ccc2ccccc2c1)N1CCN(S(=O)(=O)N2CCOCC2)CC1` the value was -11.5 (active).
Consider `O=C1CCCc2c1nc(-c1cccc(Cl)c1)n2O`, for which the B-score was -7.62 (active).
Take `CCCOC(=O)c1c(NC(=O)c2cnn3c2NC(c2ccccc2)CC3C(F)(F)F)sc2c1CCCC2` (stereo not drawn): the B-score entry was “inactive”.
On to `CCc1nn(CC(=O)N2CCN(c3cc(C)ccc3C)CC2)c(=O)c2cc3occc3n12`, for which the B-score result was “inactive”.
As for `COCCCNC(=O)C1CCN(c2ccc(N3CCOCC3)nn2)CC1`, the B-score is -6.39 (active).
Consider `C=CCn1c(=O)c2ccccc2n2c(SCC(=O)N3CCCc4ccccc43)nnc12`, for which the B-score result was “inactive”.
For `CC(NC(=O)CNC(=O)Cc1cccc2ccccc12)c1ccc(S(N)(=O)=O)cc1` (stereo not drawn) the value was “inactive”.
For `O=C1CCC(C(=O)N2CCC(O)(c3ccccc3)CC2)CN1CCc1ccccc1` (stereo not drawn) the value was “inactive”.
As to `O=C1c2ccccc2C(Nc2ccc3c(c2)OCCO3)N1Cc1ccco1` (stereo not drawn), the B-score result was “inactive”.
For `COc1ccc([N+](=O)[O-])cc1N(CC(=O)Nc1ccccc1C(=O)N1CCOCC1)S(C)(=O)=O`, the B-score result was “inactive”.
On to `CCN(CC)CC(=O)Nc1nn(-c2ccccc2)nc1C(N)=O`, for which the B-score was -7.03 (active).
For `COc1ccc(/C=N/NC(=O)C2CC2)c(OC)c1OC`, the B-score entry was “inactive”.
For `Cc1c(C(=O)NCC(c2ccco2)N2CCCC2)oc2ccc(Cl)cc12` (stereo not drawn), the B-score entry was “inactive”.
`Cc1ccc(Nc2nc(-c3ccc(O)cc3O)cs2)nc1`: the B-score was -4.59 (active).
For `CCN1CC=C2C(C#N)=C(N)C(C#N)(C#N)[C@H](c3ccoc3)[C@H]2C1`, the B-score result was “inactive”.
In the case of `Clc1ccc(CN2CCN(/N=C/c3cccnc3)CC2)cc1`, the B-score entry was “inactive”.
With `COc1ccc(C2CC(c3ccc(Cl)cc3Cl)Nc3nc(N)nn32)cc1OC` (stereo not drawn), the B-score result is “inactive”.
For `C=CCNC(=O)c1sc(SC)cc1-c1ccc(Cl)cc1` the value was “inactive”.
For `O=C1CCCN1C(=O)COc1ccc([N+](=O)[O-])cc1`, the B-score entry was “inactive”.
For the molecule `Cc1ccc(CNC(=O)C2CC(=O)N(C3CCCCCCC3)C2)cc1` (stereo not drawn), the B-score result was “inactive”.
For `O=[N+]([O-])c1ccc(NC(=S)N2CCN(c3ccccn3)CC2)cc1`, the B-score result was “inactive”.
`COc1ccc(S(=O)(=O)n2nc(C)c(S(=O)(=O)N3CCOCC3)c2C)cc1`: the B-score result is “inactive”.
`CC(C)CNC(=S)NC(=O)c1ccc(Cl)cc1`: the B-score result is “inactive”.
Take `CCOC(=O)c1c(NC(=O)CSc2cn(CC)c3ccccc23)sc2c1CCC2`: the B-score was -6.48 (active).
For `COc1cccc(OCCOc2cccc(/C=N/n3cnnc3)c2)c1` the value was “inactive”; for `C=CCOc1cccc(CNCc2cccnc2)c1`, “inactive”; for `CCOc1cc(C(=O)Nc2c(C)ccc3nsnc23)cc(OCC)c1OCC`, “inactive”.
As to `Cc1nn(-c2ccccc2)c(C)c1NC(=O)COC(=O)c1cc(Cl)ccc1O`, the B-score entry was “inactive”.
On to `Cc1nc(-c2ccc(F)cc2)c(CC(=O)N2CCN(S(=O)(=O)c3ccc(F)cc3)CC2)s1`, for which the B-score result was “inactive”.
Turning to `COc1cccc2cc(C(N)=O)/c(=N\NC(=O)c3ccccc3)oc12`, the B-score entry was “inactive”.
Turning to `Cc1ccc2cc(CN(c3ccc(C)c(C)c3)S(C)(=O)=O)c(=O)[nH]c2c1`, the B-score result is “inactive”.
Consider `COc1cccc2sc(N(CCCN(C)C)C(=O)C(c3ccccc3)c3ccccc3)nc12`, for which the B-score was -7.14 (active).
In the case of `CCOc1ccc(C(=O)NCCCN2CCCC2=O)cc1`, the B-score entry was “inactive”.
Consider `C=CCn1c(SCC(=O)/C(C#N)=C(\C)N)nc2sc(C)c(C)c2c1=O`, for which the B-score result is “inactive”.
As for `CCc1ccc2[nH]c(=O)c(Cc3ccccc3)c(O)c2c1`, the B-score result is “inactive”.
For `Cc1cc(NC(=O)CSC2=NS(=O)(=O)c3cc(Cl)ccc3N2)no1`, the B-score entry is “inactive”.
In the case of `Cc1ccc(C)c(N2CCN(C(=O)Cn3ncn4cccc4c3=O)CC2)c1`, the B-score entry was “inactive”.
`Cc1cccc(OCC(O)Cn2c(N3CCCCC3)nc3c2c(=O)[nH]c(=O)n3C)c1` (stereo not drawn): the B-score entry is “inactive”.
As for `OCC1(Cc2ccccc2C(F)(F)F)CCN(Cc2ccncc2)CC1`, the B-score result is “inactive”.
With `CSc1nc2c(c(=O)[nH]1)C(c1cccc(Cl)c1Cl)CC(=O)N2` (stereo not drawn), the B-score entry is “inactive”.
As for `CNC(=S)N1CCN(c2ccccn2)CC1`, the B-score entry was “inactive”.
For `Cc1ccc2c(CSc3nncs3)cc(=O)oc2c1` the value was “inactive”; for `COCC(=O)Nc1ccc(Br)cc1`, “inactive”.
Regarding `CCc1[nH]nc(C(=O)N2CCCC(CO)(Cc3ccc(F)cc3F)C2)c1C` (stereo not drawn), the B-score result was “inactive”.
On to `Brc1ccc2c(c1)[C@H]1OCC[C@H]1[C@@H](c1cccs1)N2`, for which the B-score entry is “inactive”.
On to `CN(Cc1ccccc1)C(=O)C(=O)c1cn(CC(=O)N2CCCC2)c2ccccc12`, for which the B-score entry is “inactive”.
As for `COc1cccc(CNC(=O)C2CC(=O)N(C3CCCCCCC3)C2)c1` (stereo not drawn), the B-score entry was “inactive”.
As for `Cc1nc(CNS(=O)(=O)c2ccc(Oc3ccccc3)cc2)cs1`, the B-score result was “inactive”.
Take `CC(C)NC(=O)NNc1c(Cl)cncc1Cl`: the B-score entry is “inactive”.
Consider `CCOc1ccc(NS(=O)(=O)c2ccc(C(=O)NC3CCN(Cc4ccccc4)CC3)cc2)cc1`, for which the B-score result was “inactive”.
For `COc1ccc(CCNC(=O)CCc2cn(C)c3ccccc23)c(OC)c1`, the B-score result was “inactive”.
Turning to `Cc1ccccc1S(=O)(=O)N1[C@@H](c2cccc(Cl)c2)C(C(=O)O)=CC[C@H]1c1ccc(Cl)cc1`, the B-score result is “inactive”.
Turning to `CCOc1ccc(NC(=O)COc2ccc(C(=O)NC3CCCc4ccccc43)cc2OC)cc1` (stereo not drawn), the B-score result is “inactive”.
For the molecule `CC1CCN(Cc2nc(-c3ccc(Cl)cc3)no2)CC1`, the B-score entry is “inactive”.
As for `CCOC(=O)c1ccc2[nH]c3c(c2c1)CCCC3NC=O` (stereo not drawn), the B-score result is “inactive”.
Turning to `COC(=O)c1c(NC(=O)c2c(Cl)cnn2C)sc(C)c1C`, the B-score is -4.74 (active).
Regarding `O=C(Nc1ncccc1O)c1ccc(S(=O)(=O)N2CCCC2)cc1`, the B-score entry is “inactive”.
For the molecule `COc1ccc(C(=O)CSc2n[nH]c(N)n2)cc1`, the B-score was -4.92 (active).
In the case of `O=C(CN1CCN(c2ccc(O)cc2)CC1)Nc1ccc(-c2ccccc2)cc1`, the B-score entry is “inactive”.
Turning to `CCOC(=O)C1=C(O)CSC1=Nc1cccc(Cl)c1`, the B-score was -5.49 (active).
As for `O=[N+]([O-])c1ccc2nc(-c3ccccn3)[nH]c2c1`, the B-score result is “inactive”.
`CCOc1ccc2nc(NC(=O)c3cc([N+](=O)[O-])ccc3N3CCOCC3)sc2c1`: the B-score result is “inactive”.
For the molecule `O=C(NCCc1ccc(Cl)cc1)C1CC(=O)N(C2CCCCC2)C1` (stereo not drawn), the B-score entry was “inactive”.
For `Cc1ccc(C(C(=O)NC2CCCCC2)N(C(=O)c2csnn2)C2CC2)o1` (stereo not drawn), the B-score was -7.09 (active).
For `c1cc(-n2cnnn2)ccc1NC1=NCCC1` the value was -5.5 (active); for `S=C(NCc1ccc(Cl)cc1)NC1CCCCC1`, “inactive”.
As for `Cn1cnnc1SCC(=O)NNC(=O)COc1ccc(Br)cc1`, the B-score entry was “inactive”.
`CCCCCC1CCC(c2nnc(SCC(C)=O)o2)CC1` (stereo not drawn): the B-score entry was “inactive”.
For `Cc1cc(Br)ccc1NC(=O)c1cnc(N2CCN(c3ccccn3)CC2)c2ccccc12` the value was -5.72 (active).
Consider `CN(C)N1C(N)=C(C#N)C(c2ccc(Br)cc2)C2=C1CCCC2=O` (stereo not drawn), for which the B-score entry was “inactive”.
As to `CCN1CCN(CCNC(=O)c2ccc(/C=C3/Sc4ccccc4N(Cc4cccc(C)c4)C3=O)cc2)CC1`, the B-score is -7.53 (active).
As for `O=C(CC1CCCCC1)NCc1ccc(F)cc1`, the B-score result was “inactive”.
Consider `[O-][n+]1onc2c1CCc1[nH]c(-c3ccccc3)nc1-2`, for which the B-score result was “inactive”.
For `CC(=O)N1CCN(C(=O)c2cc(-c3ccc(Cl)s3)nc3ccccc23)CC1`, the B-score entry is “inactive”.
For the molecule `O=C(Nc1cc(S(=O)(=O)N2CCOCC2)ccc1Cl)c1cc(=O)c2ccccc2o1`, the B-score entry is “inactive”.
As to `O=C(CCS(=O)(=O)c1cccc2nonc12)NCCc1ccccc1Cl`, the B-score result was “inactive”.
Consider `CCC1CCCCN1CCNC(=O)c1[nH]c(C)c(C(C)=O)c1C` (stereo not drawn), for which the B-score is -5.1 (active).
For `COc1ccc(C(=O)N(Cc2ccc(N(C)C)cc2)C2CCS(=O)(=O)C2)cc1` (stereo not drawn) the value was “inactive”; for `Cc1ccc(Nc2cc(C)nc3c(C)ccc([N+](=O)[O-])c23)cc1`, “inactive”; for `COc1ccc(/C(O)=C2\C(=O)C(=O)N(Cc3ccco3)C2c2ccc(OC)cc2OC)cc1` (stereo not drawn), “inactive”.
For `COc1ccccc1OCCC(=O)OCC(=O)NCc1ccccc1`, the B-score result was “inactive”.
For `O=C(COC(=O)C1CCN(S(=O)(=O)c2ccc3c(c2)OCCO3)CC1)Nc1ccccc1OC(F)F`, the B-score is -5.02 (active).
As to `COc1cc(CC(=O)Nc2nc(-c3ccc(F)c(F)c3)cs2)cc(OC)c1OC`, the B-score result was “inactive”.
